From PubChem BioAssay (NCATS)
Activity calls are given as the source filed them. Calls follow the shape of the full dose curve.

Molecular target: Guanidinoacetate N-methyltransferase (Homo sapiens) (UniProt Q14353)
Experiment: Confirmatory Screen for Target Class Profiling of Small Molecule Inhibitors of Methyltransferases (AID 1745852); as to activity change, negative = inhibition: % is scaled to controls: 0 for no effect and ±100 for the full control effect
Conditions: MTase-Glo luminescence, SAH detection, recombinant enzyme; activity change, negative = inhibition: at 57.3 µM (top of the series) unless noted; series mostly up to 57.3 µM
Potency is read from the fitted curve at half-maximal effect.

Row | SMILES | activity change, negative = inhibition | Potency
1 | CN(C)CC1CCn2c(c(C3=C(c4cn(C)c5ccccc45)C(=O)NC3=O)c3ccccc32)C1 (stereo unspecified) | -2.82% | 
2 | CCn1c2ccccc2c2cc(Nc3ccnc(NCCCN4CCOCC4)n3)ccc21 | -7.76% | 
3 | COC1C=C(C)C(O)(CO)C2(C)CCCC(C)(C)C12 (stereo unspecified) | -5.83% | 
4 | Fc1ccc2[nH]ccc2c1-c1nc(N2CCOCC2)c2sc(CN3CCN(CC4CC4)CC3)cc2n1 | 0% | 
5 | C=C1C(=O)O[C@@H]2/C=C(\CO)CC/C=C(/C=O)C[C@@H](O)[C@@H]12 | -8.49% | 
6 | CC1(C)CC[C@]2(C(=O)O[C@@H]3O[C@H](CO)[C@@H](O)[C@H](O)[C@H]3O)CC[C@]3(C)C(=CCC4[C@@]5(C)CC[C@H](O[C@@H]6O[C@H](C(=O)O)[C@H](O)[C@H](O)[C@H]6O)C(C)(C)C5CC[C@]43C)[C@@H]2C1 (stereo partly specified) | -1.02% [at 19.1 µM] | 
7 | Cc1c[nH]c2ncnc(N3CCC(CN)(C(=O)Nc4cccc(OC(=O)N(C)C)c4)CC3)c12 | -4.87% [at 114 µM] | 
8 | CC(C)C[C@H](C(=O)O)c1cc(-c2ccc(C(F)(F)F)cc2)cc(-c2ccc(C(F)(F)F)cc2)c1 |  | 48.2 µM (active)
9 | Nc1nc(NC2CC2)cc(-c2cccc(Cl)c2Cl)n1 | -4.54% | 
10 | NC(=O)c1ccccc1Nc1ccnc(Nc2cccc(O)c2)n1 | 1.25% | 
11 | Cc1[nH]c(/C=C2\C(=O)Nc3ccc(S(=O)(=O)N(C)c4cccc(Cl)c4)cc32)c(C)c1C(=O)N1CCN(C)CC1 | -2.8% | 
12 | COc1cc(/C=C2\CCCN([C@@H](C)c3ccc(F)cc3)C2=O)ccc1-n1cnc(C)c1 |  | 2.41 µM (active)

Molecular target: Nicotinamide N-methyltransferase (Homo sapiens) (UniProt P40261)
Experiment: as above
Conditions: MTase-Glo luminescence, SAH detection, recombinant enzyme; measured here: NNMT max response; stronger effect = lower value

Nicotinamide N-methyltransferase (Homo sapiens), sequence (P40261 whole entry, looked up): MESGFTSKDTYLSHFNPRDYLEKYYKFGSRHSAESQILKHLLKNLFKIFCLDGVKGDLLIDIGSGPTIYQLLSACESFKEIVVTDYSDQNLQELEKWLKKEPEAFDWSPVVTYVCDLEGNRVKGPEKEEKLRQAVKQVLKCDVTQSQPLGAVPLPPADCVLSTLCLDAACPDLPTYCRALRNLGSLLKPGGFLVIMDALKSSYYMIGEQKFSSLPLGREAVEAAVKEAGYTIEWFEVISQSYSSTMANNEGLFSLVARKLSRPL

Row | SMILES | activity [%]
13 | CN(C)CC1CCn2c(c(C3=C(c4cn(C)c5ccccc45)C(=O)NC3=O)c3ccccc32)C1 (stereo unspecified) | -44.5
14 | CCn1c2ccccc2c2cc(Nc3ccnc(NCCCN4CCOCC4)n3)ccc21 | -66.6
15 | COC1C=C(C)C(O)(CO)C2(C)CCCC(C)(C)C12 (stereo unspecified) | -3.75
16 | Fc1ccc2[nH]ccc2c1-c1nc(N2CCOCC2)c2sc(CN3CCN(CC4CC4)CC3)cc2n1 | -62.5
17 | C=C1C(=O)O[C@@H]2/C=C(\CO)CC/C=C(/C=O)C[C@@H](O)[C@@H]12 | -2.02
18 | CC1(C)CC[C@]2(C(=O)O[C@@H]3O[C@H](CO)[C@@H](O)[C@H](O)[C@H]3O)CC[C@]3(C)C(=CCC4[C@@]5(C)CC[C@H](O[C@@H]6O[C@H](C(=O)O)[C@H](O)[C@H](O)[C@H]6O)C(C)(C)C5CC[C@]43C)[C@@H]2C1 (stereo partly specified) | -9.04
19 | Cc1c[nH]c2ncnc(N3CCC(CN)(C(=O)Nc4cccc(OC(=O)N(C)C)c4)CC3)c12 | -59.8
20 | CC(C)C[C@H](C(=O)O)c1cc(-c2ccc(C(F)(F)F)cc2)cc(-c2ccc(C(F)(F)F)cc2)c1 | -40.6
21 | Nc1nc(NC2CC2)cc(-c2cccc(Cl)c2Cl)n1 | -52.3
22 | NC(=O)c1ccccc1Nc1ccnc(Nc2cccc(O)c2)n1 | -41.1
23 | Cc1[nH]c(/C=C2\C(=O)Nc3ccc(S(=O)(=O)N(C)c4cccc(Cl)c4)cc32)c(C)c1C(=O)N1CCN(C)CC1 | -49.1
24 | COc1cc(/C=C2\CCCN([C@@H](C)c3ccc(F)cc3)C2=O)ccc1-n1cnc(C)c1 | -25.5

Molecular target: Phenylethanolamine N-methyltransferase (Homo sapiens) (UniProt P11086)
Experiment: as above
Conditions: MTase-Glo luminescence, SAH detection, recombinant enzyme; measured here: PNMT max response; stronger effect = lower value

Phenylethanolamine N-methyltransferase (Homo sapiens), sequence (P11086 whole entry, looked up): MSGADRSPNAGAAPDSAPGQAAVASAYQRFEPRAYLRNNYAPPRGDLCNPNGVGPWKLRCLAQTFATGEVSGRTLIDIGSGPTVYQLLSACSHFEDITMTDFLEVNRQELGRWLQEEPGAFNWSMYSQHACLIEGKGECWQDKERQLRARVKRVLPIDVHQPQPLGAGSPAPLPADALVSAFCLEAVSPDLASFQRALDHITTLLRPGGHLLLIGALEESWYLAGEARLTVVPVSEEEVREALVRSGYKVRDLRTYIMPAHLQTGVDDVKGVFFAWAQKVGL

Row | SMILES | activity [%]
25 | CN(C)CC1CCn2c(c(C3=C(c4cn(C)c5ccccc45)C(=O)NC3=O)c3ccccc32)C1 (stereo unspecified) | -10.7
26 | CCn1c2ccccc2c2cc(Nc3ccnc(NCCCN4CCOCC4)n3)ccc21 | -29.8
27 | COC1C=C(C)C(O)(CO)C2(C)CCCC(C)(C)C12 (stereo unspecified) | -2.37
28 | Fc1ccc2[nH]ccc2c1-c1nc(N2CCOCC2)c2sc(CN3CCN(CC4CC4)CC3)cc2n1 | -22.1
29 | C=C1C(=O)O[C@@H]2/C=C(\CO)CC/C=C(/C=O)C[C@@H](O)[C@@H]12 | -2.71
30 | CC1(C)CC[C@]2(C(=O)O[C@@H]3O[C@H](CO)[C@@H](O)[C@H](O)[C@H]3O)CC[C@]3(C)C(=CCC4[C@@]5(C)CC[C@H](O[C@@H]6O[C@H](C(=O)O)[C@H](O)[C@H](O)[C@H]6O)C(C)(C)C5CC[C@]43C)[C@@H]2C1 (stereo partly specified) | -2.05
31 | Cc1c[nH]c2ncnc(N3CCC(CN)(C(=O)Nc4cccc(OC(=O)N(C)C)c4)CC3)c12 | -19.2
32 | CC(C)C[C@H](C(=O)O)c1cc(-c2ccc(C(F)(F)F)cc2)cc(-c2ccc(C(F)(F)F)cc2)c1 | -16.1
33 | Nc1nc(NC2CC2)cc(-c2cccc(Cl)c2Cl)n1 | -7.75
34 | NC(=O)c1ccccc1Nc1ccnc(Nc2cccc(O)c2)n1 | -7.27
35 | Cc1[nH]c(/C=C2\C(=O)Nc3ccc(S(=O)(=O)N(C)c4cccc(Cl)c4)cc32)c(C)c1C(=O)N1CCN(C)CC1 | -9.35
36 | COc1cc(/C=C2\CCCN([C@@H](C)c3ccc(F)cc3)C2=O)ccc1-n1cnc(C)c1 | -13
